Laboratory results taken from PubChem BioAssay (NCI).
About 79,000 compounds went through this panel and 15% of them were active in at least one assay; those are over-represented in the sample as a whole. Unmarked numbers belong to inactive results. Calls of active or inactive are those of the source. Rule as the data show it: active = growth inhibition above about 70%; inactive = the rest.

Columns and labels:
[1] = NCI Yeast Anticancer Drug Screen. Data for the rad50 strain (AID 155);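 also: 0% = growth of vehicle-only cultures of the same strain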; settings: S. cerevisiae rad50 strain growth inhibition; at 50.0 µM; hits give high values
Summary of the method: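 Growth of the mutant yeast was measured after compound exposure and referenced to vehicle-treated cultures.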

[2] = NCI Yeast Anticancer Drug Screen. Data for the mec2-1 strain (AID 157); settings: S. cerevisiae mec2-1 strain, at 50.0 µM, hits give high values
Summary of the method: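 Test agents were screened against the mec2-1 yeast strain, with defined DNA repair or cell cycle alteration. Growth was scored as inhibition against vehicle-only controls.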

[3] = NCI Yeast Anticancer Drug Screen. Data for the sgs1 mgt1 strain (AID 161);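 also: 0% = growth of cultures given vehicle only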; settings: S. cerevisiae sgs1 mgt1 strain, at 50.0 µM, hits give high values
Summary of the method: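 Read-out: growth inhibition vs vehicle controls. Cells: mutant yeast strain deficient in DNA damage repair.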

[4] = NCI Yeast Anticancer Drug Screen. Data for the cln2 rad14 strain (AID 165);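 also: 0% = growth equal to vehicle treated cultures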; settings: S. cerevisiae cln2 rad14 strain, at 50.0 µM, hits give high values
Summary of the method: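 Growth of compound-exposed yeast (cln2 rad14 genotype) measured and expressed as inhibition relative to vehicle.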

[5] = NCI Yeast Anticancer Drug Screen. Data for the bub3 strain (AID 167); settings: S. cerevisiae bub3 mutant strain, at 50.0 µM, hits give high values
Summary of the method: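 Whole-cell yeast assay. The mutant strain was incubated with compounds, and growth inhibition was determined by comparison with vehicle-treated cells.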

[6] = NCI Yeast Anticancer Drug Screen. Data for the mlh1 rad18 strain (AID 175); settings: S. cerevisiae mlh1 rad18 strain growth inhibition; at 50.0 µM; hits give high values
Summary of the method: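 In this whole-cell yeast screen, a strain with altered DNA damage repair is challenged with compound, and its growth is measured against matched vehicle-treated controls.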

Compound: Cc1c(-c2ccccc2)n[nH]c1-c1[nH]nc(-c2ccccc2)c1C
- growth inhibition [1]: -9.7%
- growth inhibition [2]: -16.9%
- growth inhibition [3]: -24.2%
- growth inhibition [4]: -15%
- growth inhibition [5]: -41.1%
- growth inhibition [6]: -19.1%

Compound: C(#Cc1c2ccccc2c(C#Cc2ccccc2)c2c(-c3ccccc3)cccc12)c1ccccc1
- growth inhibition [1]: -11.1%
- growth inhibition [2]: 13.1%
- growth inhibition [3]: -3.5%
- growth inhibition [4]: 4.05%
- growth inhibition [5]: 45.6%
- growth inhibition [6]: 24.5%

Compound: CC(C)c1cccc(C(C)(C)C)n1
- growth inhibition [1]: 16.1%
- growth inhibition [2]: 30.5%
- growth inhibition [3]: -2.7%
- growth inhibition [4]: -3.65%
- growth inhibition [5]: 0.3%
- growth inhibition [6]: 11.1%

Compound: COC1(OC)CCCc2c1no[n+]2[O-]
- growth inhibition [1]: -43.4%
- growth inhibition [2]: -11.3%
- growth inhibition [3]: -50.2%
- growth inhibition [4]: -16.7%
- growth inhibition [5]: 16.5%
- growth inhibition [6]: -21.2%

Compound: Cc1[nH]c2ccc(C(=O)NN)cc2c1CC(=O)NN
- growth inhibition [1]: 12.2%
- growth inhibition [2]: 8.45%
- growth inhibition [3]: 14.8%
- growth inhibition [4]: -23.1%
- growth inhibition [5]: 6.55%
- growth inhibition [6]: 25.1%

Compound: CCCC/C(C)=N/NC(N)=S
- growth inhibition [1]: 2.3%
- growth inhibition [2]: -4.3%
- growth inhibition [3]: -4.3%
- growth inhibition [4]: -2.65%
- growth inhibition [5]: -15.9%
- growth inhibition [6]: 1.9%

Compound: CC(=O)OC1=NCC(OC(C)=O)=NC1
- growth inhibition [1]: 5.2%
- growth inhibition [2]: 13.9%
- growth inhibition [3]: 2.25%
- growth inhibition [4]: -16.9%
- growth inhibition [5]: 2.65%
- growth inhibition [6]: 6.5%

Compound: CN(C)C(=O)Nc1cccc2c(NC(=O)N(C)C)cccc12
- growth inhibition [1]: -1.4%
- growth inhibition [2]: 4.4%
- growth inhibition [3]: 10.7%
- growth inhibition [4]: 11.9%
- growth inhibition [5]: -4.45%
- growth inhibition [6]: -1.55%

Compound: O=C(O)c1c(F)c(F)c(C(=O)O)c(F)c1F
- growth inhibition [1]: 6.25%
- growth inhibition [2]: -15.8%
- growth inhibition [3]: 16.3%
- growth inhibition [4]: 15.1%
- growth inhibition [5]: 14.9%
- growth inhibition [6]: 11.5%

Compound: CC1C2(c3ccccc3)C(C(=O)c3ccccc3)NC(c3ccccc3)C12c1ccccc1 (stereo unspecified)
- growth inhibition [1]: 46%
- growth inhibition [2]: 6.35%
- growth inhibition [3]: 28.2%
- growth inhibition [4]: 18.9%
- growth inhibition [5]: 2.2%
- growth inhibition [6]: 34.6%

Compound: CCNc1ccc(C)cc1
- growth inhibition [1]: 55.4%
- growth inhibition [2]: -4.1%
- growth inhibition [3]: 0.1%
- growth inhibition [4]: -14%
- growth inhibition [5]: -5.15%
- growth inhibition [6]: 33.5%

Compound: CC1=CCC(=O)O1
- growth inhibition [1]: 2.15%
- growth inhibition [2]: 8.2%
- growth inhibition [3]: -1.7%
- growth inhibition [4]: 12.2%
- growth inhibition [5]: -7.75%
- growth inhibition [6]: 15.3%

Compound: O=C(COc1ccc(Cl)cc1)NCCOC(=O)COc1ccc(Cl)cc1
- growth inhibition [1]: 37.5%
- growth inhibition [2]: 20.4%
- growth inhibition [3]: 12.2%
- growth inhibition [4]: 18.2%
- growth inhibition [5]: 21.3%
- growth inhibition [6]: 52.3%

Compound: Cc1cccc(C)c1NC(=O)CCC(=O)NC(N)=NC#N
- growth inhibition [1]: -33.1%
- growth inhibition [2]: -23.8%
- growth inhibition [3]: -25.7%
- growth inhibition [4]: 9.7%
- growth inhibition [5]: -23.8%
- growth inhibition [6]: -23.1%

Compound: O=C1NCC/C1=C\c1ccccc1
- growth inhibition [1]: -7.2%
- growth inhibition [2]: -10.7%
- growth inhibition [3]: -4.6%
- growth inhibition [4]: -8.05%
- growth inhibition [5]: -6.65%
- growth inhibition [6]: -15.4%

Compound: CCN(CC)CCCC(C)NC(=O)c1ccc2c(c1O)C(=O)c1ccccc1C2=O (stereo unspecified)
- growth inhibition [1]: 64%
- growth inhibition [2]: -7.75%
- growth inhibition [3]: 65.6%
- growth inhibition [4]: 58.5%
- growth inhibition [5]: 30.1%
- growth inhibition [6]: 84.6% (active)

Compound: O=C(O)[C@@H]1[C@H](C(=O)O)[C@H](C(=O)O)C[C@@H]1C(=O)O
- growth inhibition [1]: 6.2%
- growth inhibition [2]: -33.9%
- growth inhibition [3]: -24.9%
- growth inhibition [4]: -1.85%
- growth inhibition [5]: -69%
- growth inhibition [6]: 20.1%

Compound: COC(=O)[C@]12CCC(C)[C@H](C)[C@H]1C1=CCC3[C@@]4(C)CC[C@H](OC(C)=O)C(C)(C)C4CC[C@@]3(C)C1(C)C(O)C2 (stereo partly specified)
- growth inhibition [1]: 23.1%
- growth inhibition [2]: -22.5%
- growth inhibition [3]: -8.45%
- growth inhibition [4]: 8.5%
- growth inhibition [5]: -0.4%
- growth inhibition [6]: 21.9%

Compound: CCCC(=O)Oc1ccc(Br)cc1
- growth inhibition [1]: 6.6%
- growth inhibition [2]: -22.4%
- growth inhibition [3]: -5.25%
- growth inhibition [4]: 12.8%
- growth inhibition [5]: -17.9%
- growth inhibition [6]: 20.9%

Compound: COc1ccc(-c2cc(N)c3c(c2O)C(=O)c2c(N)ccc(O)c2C3=O)cc1
- growth inhibition [1]: 13.3%
- growth inhibition [2]: 4.75%
- growth inhibition [3]: 4.75%
- growth inhibition [4]: -23.6%
- growth inhibition [5]: -4.65%
- growth inhibition [6]: 9.25%

Compound: C=CCn1c(=O)cc[nH]c1=S
- growth inhibition [1]: -11.6%
- growth inhibition [2]: -13.2%
- growth inhibition [3]: -24.7%
- growth inhibition [4]: 3.4%
- growth inhibition [5]: -1.05%
- growth inhibition [6]: -21.2%

Compound: O=C(CCN1C(=O)c2ccccc2C1=O)c1cnc(N2C(=O)c3ccccc3C2=O)[nH]1
- growth inhibition [1]: 15.6%
- growth inhibition [2]: -4.45%
- growth inhibition [3]: 11.4%
- growth inhibition [4]: -22.4%
- growth inhibition [5]: 18.9%
- growth inhibition [6]: 2.5%

Compound: OC1c2c(ccc3ccccc23)CCC1N1CCCCC1 (stereo unspecified)
- growth inhibition [1]: 12.6%
- growth inhibition [2]: -4.45%
- growth inhibition [3]: 0.9%
- growth inhibition [4]: -34.5%
- growth inhibition [5]: -13.4%
- growth inhibition [6]: -5%

Compound: COC1=CC(=O)c2ccc(C(C)C)cc2C1(C)C1=NC(C)(C)CO1 (stereo unspecified)
- growth inhibition [1]: -1.55%
- growth inhibition [2]: -14.4%
- growth inhibition [3]: -0.85%
- growth inhibition [4]: 16.8%
- growth inhibition [5]: -6.45%
- growth inhibition [6]: -9.8%

Compound: NC(=S)N/N=C/C1=C(Cl)c2ccccc2C1
- growth inhibition [1]: 7.45%
- growth inhibition [2]: 6.5%
- growth inhibition [3]: 1.15%
- growth inhibition [4]: -4.45%
- growth inhibition [5]: -2.55%
- growth inhibition [6]: 13.2%

Compound: CC(=O)OCC1OC(OC(C)=O)C(N)C(OC(C)=O)C1OC(C)=O (stereo unspecified)
- growth inhibition [1]: 2.15%
- growth inhibition [2]: 11.8%
- growth inhibition [3]: 11.9%
- growth inhibition [4]: 9.05%
- growth inhibition [5]: -15.9%
- growth inhibition [6]: 19.4%

Compound: N#CCCn1c(CCC(=O)Nc2ccc(Cl)cc2Cl)n[nH]c1=S
- growth inhibition [1]: -8.4%
- growth inhibition [2]: 0.65%
- growth inhibition [3]: -6.05%
- growth inhibition [4]: 13.6%
- growth inhibition [5]: 1.7%
- growth inhibition [6]: 2.45%

Compound: CC(=O)OCCOCNC(=S)N/N=C/c1ccc(Br)s1
- growth inhibition [1]: 15.3%
- growth inhibition [2]: -8.3%
- growth inhibition [3]: 20.1%
- growth inhibition [4]: 28.1%
- growth inhibition [5]: 9.2%
- growth inhibition [6]: -0.8%

Compound: CCOC(=O)Cn1c(C(F)(F)F)nc2nc(Cl)c(Cl)nc21
- growth inhibition [1]: -0.6%
- growth inhibition [2]: -22.9%
- growth inhibition [3]: -33.5%
- growth inhibition [4]: -94.9%
- growth inhibition [5]: -19.9%
- growth inhibition [6]: -17.1%

Compound: Cn1c(=O)c2c(nc(Br)n2CC(=O)c2ccc([N+](=O)[O-])cc2)n(C)c1=O
- growth inhibition [1]: 24.8%
- growth inhibition [2]: 16.1%
- growth inhibition [3]: 22.1%
- growth inhibition [4]: 18.9%
- growth inhibition [5]: 0.55%
- growth inhibition [6]: 27.4%

Compound: CCOc1ccc(Nc2nc(C(Cl)(Cl)Cl)cc(C(Cl)(Cl)Cl)n2)cc1CN(CC)CC
- growth inhibition [1]: 98.2% (active)
- growth inhibition [2]: 99.1% (active)
- growth inhibition [3]: 99% (active)
- growth inhibition [4]: 98.1% (active)
- growth inhibition [5]: 98% (active)
- growth inhibition [6]: 98.8% (active)

Compound: CC(C)(N)CNc1ccccc1
- growth inhibition [1]: -0.55%
- growth inhibition [2]: -4.95%
- growth inhibition [3]: -9.85%
- growth inhibition [4]: -11.1%
- growth inhibition [5]: 15.7%
- growth inhibition [6]: -4.4%

Compound: CCN1C(=O)N(CC)C2(CC(=O)c3ccccc3O2)C1=O (stereo unspecified)
- growth inhibition [1]: 15.2%
- growth inhibition [2]: -3.45%
- growth inhibition [3]: 20.2%
- growth inhibition [4]: 7.15%
- growth inhibition [5]: 20.1%
- growth inhibition [6]: 19.6%

Compound: CC(C)/C=N/N(CCOC(=O)Nc1cccc2ccccc12)C(=O)Nc1cccc2ccccc12
- growth inhibition [1]: -4.95%
- growth inhibition [2]: -15.1%
- growth inhibition [3]: 1.75%
- growth inhibition [4]: -19.8%
- growth inhibition [5]: -8.15%
- growth inhibition [6]: 14.8%

Compound: O=C1Cc2c(-c3ccccc3)cc(-c3ccccc3)nc2-c2ccccc2N1
- growth inhibition [1]: -4.2%
- growth inhibition [2]: 39.2%
- growth inhibition [3]: 39%
- growth inhibition [4]: 25.7%
- growth inhibition [5]: 29.2%
- growth inhibition [6]: 41.2%

Compound: OCC1=C(CO)CC=CC1
- growth inhibition [1]: -21%
- growth inhibition [2]: 10%
- growth inhibition [3]: 2.2%
- growth inhibition [4]: 1.5%
- growth inhibition [5]: -3.05%
- growth inhibition [6]: 28.6%

Compound: N#CCCSC(=S)C(C#N)C(=N)c1ccccc1 (stereo unspecified)
- growth inhibition [1]: 13.2%
- growth inhibition [2]: 2.25%
- growth inhibition [3]: 14.2%
- growth inhibition [4]: 1.5%
- growth inhibition [5]: -18.9%
- growth inhibition [6]: 10.3%

Compound: CC(C)c1ccccc1[S+]1OC(C)(C)c2ccccc21 (stereo unspecified)
- growth inhibition [1]: -4.9%
- growth inhibition [2]: 21.9%
- growth inhibition [3]: 6.95%
- growth inhibition [4]: 9.45%
- growth inhibition [5]: -1.5%
- growth inhibition [6]: -38.7%

Compound: Cc1cc(Cl)c(O)c(C2(C(O)c3ccc(O)cc3)NC(=S)NC2=O)c1 (stereo unspecified)
- growth inhibition [1]: -20.4%
- growth inhibition [2]: -17.1%
- growth inhibition [3]: -25.6%
- growth inhibition [4]: -6.5%
- growth inhibition [5]: 4.95%
- growth inhibition [6]: -6.75%

Compound: Nc1nc(N)c2nc(-c3ccc(O)cc3)c(-c3ccc(O)cc3)nc2n1
- growth inhibition [1]: -15.5%
- growth inhibition [2]: -4%
- growth inhibition [3]: 0.15%
- growth inhibition [4]: 50.6%
- growth inhibition [5]: 7.9%
- growth inhibition [6]: -13.6%

Compound: O=c1[nH]c2cc(Cl)ccc2nc1/C=C(\O)c1ccccc1
- growth inhibition [1]: 1.35%
- growth inhibition [2]: -18.9%
- growth inhibition [3]: -5.9%
- growth inhibition [4]: 4.55%
- growth inhibition [5]: -19.1%
- growth inhibition [6]: 20.1%
